# Cav32 inh: blocks human Cav3.2 T-type calcium channel; O95180; Cav3.2-expressing cells, Fluo-4 calcium fluorescence FDSS; hits give low values; B-score at 10 µM; 100,000 tested, 4% active;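 active = single-dose well whose peak fluorescence ratio is a statistical outlier from its plate by either plate-standardised score or position-corrected B-score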
# CYP2C9 inhib: inhibitors of human CYP2C9. P11712. CYP2C9 Supersomes, luciferin-H conversion, luminescence. inhibition, % at 5 µM. 96,000 tested, 20% active. AID 777;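 active = blocking of liver enzyme CYP2C9 beyond about 50% at 5 µM, limit read from the data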
# Target sequence (P11712 whole entry, looked up): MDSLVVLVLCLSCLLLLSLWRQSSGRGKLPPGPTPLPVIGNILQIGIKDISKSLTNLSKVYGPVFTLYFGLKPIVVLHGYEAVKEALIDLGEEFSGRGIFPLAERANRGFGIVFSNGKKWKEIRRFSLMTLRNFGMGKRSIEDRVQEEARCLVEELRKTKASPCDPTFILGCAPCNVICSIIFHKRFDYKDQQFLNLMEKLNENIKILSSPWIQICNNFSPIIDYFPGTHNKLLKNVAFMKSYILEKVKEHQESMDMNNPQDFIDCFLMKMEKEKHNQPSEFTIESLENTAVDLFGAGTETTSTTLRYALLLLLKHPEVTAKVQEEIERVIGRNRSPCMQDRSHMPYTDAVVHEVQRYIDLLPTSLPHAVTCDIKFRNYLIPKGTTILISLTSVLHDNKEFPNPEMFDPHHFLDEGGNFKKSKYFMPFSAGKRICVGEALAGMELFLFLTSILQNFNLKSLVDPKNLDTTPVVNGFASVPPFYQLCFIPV
# CYP2C9 act: activators of human CYP2C9 | P11712 | recombinant CYP2C9, luciferin-H conversion, luminescence; hits give high values; factor 1 = untreated enzyme, 0 = blocked | activation factor at 5 µM | 96,000 tested, 1.4% active | AID 1024;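 active = activation factor of 2 or more for CYP2C9 at a 5 µM dose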;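 also: 0 = sulfaphenazole-blocked wells and 1 = vehicle-only wells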
# CYP2C19 inh: human CYP2C19 inhibition; P33261; CYP2C19 Supersomes, luciferin-H EGE luminescence, 30 min; inhibition, % at 5 µM; 96,000 tested, 21% active; AID 778;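 active = CYP2C19 inhibition above a set limit at 5 µM in the primary screen, cut at about 50% in these data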;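 also: plate controls were negative control wells for no effect and 2.5 mM tranylcypromine positive control for full effect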
# CYP2C19 act: increases human CYP2C19 enzyme activity; activation factor at 5 µM; 96,000 tested, under 10 active; P33261; AID 1025; recombinant CYP2C19, luciferin-H EGE luminescence; hits give high values; 0 = fully inhibited enzyme, 1 = untreated enzyme;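 active = activation factor of at least 2 at 5 µM in the primary screen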;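 also: 0 = wells with 2.5 mM tranylcypromine and 1 = vehicle-only wells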
# * = called active by the depositor; x = no result shown. The list is not random: actives were taken first. Their share in the collection is about 27%.
SMILES,Cav32 inh,CYP2C9 inhib,CYP2C9 act,CYP2C19 inh,CYP2C19 act
NC1=NC[C@@H](Cc2ccc(O)cc2)N1CCC12CC3CC(CC(C3)C1)C2,-2,x,x,x,x
COc1ccc(C(=O)NCc2cn3ccsc3n2)cc1OC,0.3,-14,1.1,-13,1.1
O=C(CSc1ncccn1)n1c2c(c3ccccc31)CCCC2,-1.7,-112,2.1*,-3,1
CC(=O)Cn1c(C(F)(F)F)nc2ccccc21,-0.27,-14,1.1,-13,1.1
CC(=O)Nc1ccc(S(=O)(=O)N2CCc3ccccc3C2)cc1,-2.6,-58,1.6,65*,0.3
CC(=O)N1CCN=C1SCc1ccc(Br)cc1,-4.8*,62*,0.4,54*,0.5
Cc1cc(C)nc(N2CCN(c3nnnn3-c3ccccc3)CC2)n1,0.29,85*,0.1,45,0.6
Cc1nc2ccc(F)cc2cc1C(=O)NC(C)C,-0.56,-3,1,12,0.9
N#Cc1c(N)oc(-c2ccco2)c1-c1ccco1,-0.23,64*,0.4,22,0.8
O=C(NCc1ccc2c(c1)OCO2)c1cc2ncc(Br)cn2n1,-0.48,21,0.8,11,0.9
O=C(CCl)Nc1cccn2ncnc12,-0.14,-33,1.3,-6,1.1
CC(C)NC(=O)CSCc1c(F)cccc1Cl,0.85,x,x,x,x
Cc1nc(NS(=O)(=O)c2ccccc2)sc1NC(=O)OCCN(C)C,-0.002,15,0.9,-4,1
O=C(COc1ccccc1)Nc1cccc2nsnc12,-1.4,22,0.8,53*,0.5
CC(C)c1ccc(N(CC(=O)Nc2ccc(S(=O)(=O)N3CCOCC3)cc2)S(C)(=O)=O)cc1,-7.9*,90*,0.1,73*,0.3
COc1ccc(OC)c(S(N)(=O)=O)c1,-0.45,2,1,13,0.9
O=c1cc2c(nn1Cc1ccc(Cl)cc1)-c1ccccc1CC2,-2.1,97*,0,97*,0
CCc1nn(C(C)C(=O)N2CCN(Cc3ccccc3)CC2)c(=O)c2cc3occc3n12 (stereo not given),1.6,67*,0.3,66*,0.3
O=C(COc1ccccc1Cl)Nc1nc(-c2cccs2)cs1,-2.9,82*,0.2,41,0.6
Cc1c(NC(=O)CSc2ccc(Cl)cc2)cccc1-c1nc2ncccc2o1,-2.6,92*,0.1,28,0.7
CON(C)c1nc(OCCNC(=O)COc2ccc(Cl)cc2C)nc(N(C)C)n1,0.36,51*,0.5,36,0.6
CCOC(=O)Cc1csc(NC(=O)C2CCCCC2C(=O)O)n1 (stereo not given),-0.0053,12,0.9,-2,1
FC(F)(F)C(Oc1nc(NC2CCCCC2)nc(N2CCOCC2)n1)C(F)(F)F,-4.9*,27,0.7,16,0.8
O=C1NC[C@H](c2ccccc2)N(CCc2cccc3ccccc23)C1=O,-0.14,x,x,x,x
O=C(CSc1ncccc1-c1nc2ccccc2[nH]1)N1CCN(c2ccccc2F)CC1,-5,19,0.8,11,0.9
SMILES,Cav32 inh,CYP2C9 inhib,CYP2C9 act,CYP2C19 inh,CYP2C19 act
CN(C)C(=O)COC(=O)c1cc(Cl)cc(Cl)c1N,x,-29,1.3,26,0.7
Brc1ccc(NCc2nnc3n2CCCCC3)cc1,1,1,1,64*,0.4
CCCCn1c(CCNC(=O)c2cccs2)nc2ccccc21,x,21,0.8,63*,0.4
Cn1c(=O)c2c(nc(-n3ccnc3)n2Cc2ccc(Cl)cc2Cl)n(C)c1=O,0.048,80*,0.2,60*,0.4
CC(=O)Oc1ccc(/C=N/NC(=O)C2CCCN2S(=O)(=O)c2ccc(Cl)cc2)cc1 (stereo not given),-0.073,7,0.9,12,0.9
CCn1c(SCC(=O)Nc2cc(NC(C)=O)ccc2OC)nnc1-c1ccccn1,0.32,x,x,x,x
CN(C)CCCN1c2ccc([N+](=O)[O-])cc2CCc2cc([N+](=O)[O-])ccc21,0.029,x,x,x,x
c1ccc(OCCCCn2cnc3ccccc32)cc1,-2.3,9,0.9,60*,0.4
O=C(CC1C(=O)OCN1C(=O)OCc1ccccc1)OCC(=O)c1ccccc1 (stereo not given),-0.022,25,0.8,28,0.7
CC1(C(=O)O)CCC(C(=O)N2CCOCC2)C1(C)C (stereo not given),-0.03,-8,1.1,4,1
O=C(CSc1nc2ccccc2c(=O)[nH]1)c1ccccc1,0.28,x,x,x,x
COc1ccccc1OCC(=O)Nc1sc2c(c1C(=O)NCC1CCCO1)CCC2 (stereo not given),-3.3,96*,0,52*,0.5
NC1=C(c2ccc(F)cc2)C(=O)CS1,0.43,34,0.7,26,0.7
COC(=O)/C(=C\Nc1ccccc1N)c1ncc(C(F)(F)F)cc1Cl,0.73,8,0.9,32,0.7
Cc1csc(NC(=O)CSc2ncnc3c2cnn3-c2ccccc2Cl)n1,-5.5*,90*,0.1,90*,0.1
CCN(CC)S(=O)(=O)c1ccc(NC(=O)c2ccc(NS(C)(=O)=O)cc2)cc1,-0.36,-42,1.4,-2,1
Cc1nc2ccc(S(=O)(=O)c3ccc4nc(C)[nH]c4c3)cc2[nH]1,0.9,17,0.8,22,0.8
CN(Cc1ccccc1)C(=O)CC(c1ccccc1)c1cc(Cl)ccc1O (stereo not given),x,76*,0.2,32,0.7
COc1ccc(-c2c(-c3ccc(O)cc3O)n[nH]c2C)cc1OC,-0.63,92*,0.1,100*,0
COC1(OC)C=CC(=O)C=C1NC(=O)c1ccccc1OC(C)=O,0.74,x,x,x,x
O=C(Nc1ccc2c(c1)OCO2)C1CCCN(c2nc3ccccc3s2)C1 (stereo not given),-2.2,54*,0.5,48,0.5
Cc1ccc2nc(NC(=O)CCn3c(=O)sc4ccccc43)sc2c1,-3,58*,0.4,-18,1.2
O=S(=O)(c1ccc2c(c1)OCCO2)N1CCC(c2nc3ccc(Cl)cc3[nH]2)CC1,-2.4,-111,2.1*,84*,0.2
Cc1ccc(N(CC(=O)Nc2ccc(S(=O)(=O)N3CCOCC3)cc2)S(C)(=O)=O)cc1C,-3.2,98*,0,77*,0.2
CCC(C)NC(=O)C1c2cc(OC)c(OC)cc2C(=O)N(C)C1c1cccs1 (stereo not given),0.034,-1,1,15,0.8
N#CCCCSc1nnc(CSc2nc3ccccc3s2)n1-c1ccccc1,-4,46,0.5,38,0.6
COC(=O)c1ccccc1NC1=C/C(=N\S(=O)(=O)c2cccs2)c2ccccc2C1=O,-2.6,83*,0.2,67*,0.3
Cc1nnsc1C(=O)Nc1cc(Cl)ccc1Cl,-0.62,x,x,x,x
COc1ccc(S(=O)(=O)NCc2ccco2)c2ccccc12,-4.2*,-104,2*,47,0.5

# From PubChem BioAssay
